Test results from article PMC7862700, “An all-to-all approach to the identification of sequence-specific readers for epigenetic DNA modifications on cytosine”.

Legend:
Assay in all cases: DAPPL (digital affinity profiling via proximity ligation, sequencing); 10 mM Tris-HCl pH 7.5, 50 mM NaCl, 1 mM DTT, 4% glycerol, room temperature, 30 min; GST-TFs on glutathione beads, 16-mer random dsDNA library, 0.1% formaldehyde crosslink after washing; high values mean tight binding
Settings in all cases: protein: recombinant; tags: N-terminal GST; dsDNA, one strand shown
FLI1 = target: T1, FLI1 (Homo sapiens, UniProt Q01543 1-452)
T1 sequence: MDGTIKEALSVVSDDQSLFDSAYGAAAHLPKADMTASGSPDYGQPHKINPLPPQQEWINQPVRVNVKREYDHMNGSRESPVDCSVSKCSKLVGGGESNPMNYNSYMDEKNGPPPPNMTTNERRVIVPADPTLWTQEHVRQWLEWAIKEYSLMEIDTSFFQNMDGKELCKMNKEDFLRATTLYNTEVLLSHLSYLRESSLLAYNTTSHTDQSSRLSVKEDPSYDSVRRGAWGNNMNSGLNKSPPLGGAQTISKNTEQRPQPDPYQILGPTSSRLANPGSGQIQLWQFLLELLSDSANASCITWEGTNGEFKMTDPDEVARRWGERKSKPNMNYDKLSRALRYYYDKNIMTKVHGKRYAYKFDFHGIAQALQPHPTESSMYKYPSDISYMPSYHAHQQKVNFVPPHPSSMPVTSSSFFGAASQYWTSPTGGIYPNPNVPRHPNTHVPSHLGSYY
Outline: (§1)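 After expression in yeast as GST fusions, human transcription factors were bound to glutathione beads, DNA-barcoded and mixed with a tag-only sample. The pools were incubated with 200 nmole of a 16-mer random double-stranded DNA library in Tris/NaCl/DTT/glycerol buffer (30 min, room temperature), washed and crosslinked with 0.1% formaldehyde. Proximity ligation with BsaI/T4 ligase ran for 1 h at 37 °C, before PCR amplification and sequencing on an Illumina NextSeq500. Binding signal is a hexamer's read frequency for a factor divided by its frequency for the tag-only sample.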

ELK1 = target: T2, ELK1 (Homo sapiens, UniProt P19419 1-428)
T2 sequence: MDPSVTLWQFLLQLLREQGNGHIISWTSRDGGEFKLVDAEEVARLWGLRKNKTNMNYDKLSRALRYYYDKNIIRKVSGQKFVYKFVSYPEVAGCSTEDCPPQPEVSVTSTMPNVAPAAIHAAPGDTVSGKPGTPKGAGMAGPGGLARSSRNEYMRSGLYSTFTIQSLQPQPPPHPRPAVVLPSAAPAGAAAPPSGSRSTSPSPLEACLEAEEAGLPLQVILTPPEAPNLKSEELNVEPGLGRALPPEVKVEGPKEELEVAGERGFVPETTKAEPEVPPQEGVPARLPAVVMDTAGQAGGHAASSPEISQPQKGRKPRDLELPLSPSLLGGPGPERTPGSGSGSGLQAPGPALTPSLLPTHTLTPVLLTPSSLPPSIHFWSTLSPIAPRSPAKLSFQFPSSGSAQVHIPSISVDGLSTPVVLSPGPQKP
Outline: as §1

GABPA = target: T3, GABPA (Homo sapiens, UniProt Q06546 1-454)
T3 sequence: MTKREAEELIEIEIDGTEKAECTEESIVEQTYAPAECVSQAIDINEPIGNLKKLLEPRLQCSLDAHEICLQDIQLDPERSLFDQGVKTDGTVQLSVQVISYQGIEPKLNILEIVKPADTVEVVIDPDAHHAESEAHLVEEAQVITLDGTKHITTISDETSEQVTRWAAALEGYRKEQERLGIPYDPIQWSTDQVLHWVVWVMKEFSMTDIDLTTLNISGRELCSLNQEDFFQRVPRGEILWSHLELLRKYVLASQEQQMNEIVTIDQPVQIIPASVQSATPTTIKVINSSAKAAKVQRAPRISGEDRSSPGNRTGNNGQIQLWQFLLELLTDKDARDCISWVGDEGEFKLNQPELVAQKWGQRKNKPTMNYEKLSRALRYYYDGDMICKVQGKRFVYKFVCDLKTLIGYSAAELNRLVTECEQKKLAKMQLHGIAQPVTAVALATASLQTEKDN
Outline: as §1

ERG = target: T4, ERG (Homo sapiens, UniProt P11308 1-479)
T4 sequence: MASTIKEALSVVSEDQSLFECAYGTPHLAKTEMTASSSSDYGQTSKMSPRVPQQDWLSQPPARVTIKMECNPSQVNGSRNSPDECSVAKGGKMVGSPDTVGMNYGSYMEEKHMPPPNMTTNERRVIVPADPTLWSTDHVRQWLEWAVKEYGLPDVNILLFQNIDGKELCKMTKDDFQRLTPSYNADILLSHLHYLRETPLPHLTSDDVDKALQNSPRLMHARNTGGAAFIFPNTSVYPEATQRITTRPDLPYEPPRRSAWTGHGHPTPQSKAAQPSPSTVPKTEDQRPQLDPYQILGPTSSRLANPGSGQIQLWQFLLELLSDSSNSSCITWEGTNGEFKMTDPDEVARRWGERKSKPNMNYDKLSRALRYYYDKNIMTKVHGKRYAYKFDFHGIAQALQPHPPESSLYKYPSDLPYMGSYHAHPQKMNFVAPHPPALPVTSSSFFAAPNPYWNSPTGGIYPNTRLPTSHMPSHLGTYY
Outline: as §1

ELF1 = ELF1 (Homo sapiens, UniProt P32519 1-619)
ELF1, sequence (P32519 whole entry): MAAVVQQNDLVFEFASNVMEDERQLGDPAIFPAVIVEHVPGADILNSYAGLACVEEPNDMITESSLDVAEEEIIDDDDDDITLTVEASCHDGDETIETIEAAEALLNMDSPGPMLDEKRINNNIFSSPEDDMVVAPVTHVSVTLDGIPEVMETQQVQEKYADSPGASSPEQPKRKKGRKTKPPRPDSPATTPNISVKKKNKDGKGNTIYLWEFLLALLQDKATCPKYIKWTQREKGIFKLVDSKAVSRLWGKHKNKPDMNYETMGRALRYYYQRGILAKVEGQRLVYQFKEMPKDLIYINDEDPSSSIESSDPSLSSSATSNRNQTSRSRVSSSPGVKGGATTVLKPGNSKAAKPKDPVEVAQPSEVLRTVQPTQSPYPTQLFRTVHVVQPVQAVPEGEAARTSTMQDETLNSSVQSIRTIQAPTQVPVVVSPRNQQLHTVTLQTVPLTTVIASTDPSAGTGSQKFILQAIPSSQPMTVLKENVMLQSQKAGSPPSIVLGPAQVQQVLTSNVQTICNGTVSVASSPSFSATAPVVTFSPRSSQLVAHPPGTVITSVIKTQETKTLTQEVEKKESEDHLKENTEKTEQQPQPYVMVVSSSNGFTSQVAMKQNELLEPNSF
Outline: as §1

EHF = target: T5, EHF (Homo sapiens, UniProt Q9NZC4 1-300)
T5 sequence: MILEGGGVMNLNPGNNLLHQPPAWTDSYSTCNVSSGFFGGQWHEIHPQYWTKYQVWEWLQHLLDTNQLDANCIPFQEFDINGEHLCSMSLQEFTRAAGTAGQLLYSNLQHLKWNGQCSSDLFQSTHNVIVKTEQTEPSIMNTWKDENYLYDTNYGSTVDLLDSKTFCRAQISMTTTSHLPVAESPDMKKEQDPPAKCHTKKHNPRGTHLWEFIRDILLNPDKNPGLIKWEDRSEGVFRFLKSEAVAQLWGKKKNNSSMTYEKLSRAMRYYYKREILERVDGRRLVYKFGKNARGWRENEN
Outline: as §1

SPI1 = SPI1 (Homo sapiens, UniProt P17947 1-270)
Outline: as §1

SPIB = SPIB (Homo sapiens, UniProt Q01892 1-262)
SPIB, sequence (Q01892 whole entry): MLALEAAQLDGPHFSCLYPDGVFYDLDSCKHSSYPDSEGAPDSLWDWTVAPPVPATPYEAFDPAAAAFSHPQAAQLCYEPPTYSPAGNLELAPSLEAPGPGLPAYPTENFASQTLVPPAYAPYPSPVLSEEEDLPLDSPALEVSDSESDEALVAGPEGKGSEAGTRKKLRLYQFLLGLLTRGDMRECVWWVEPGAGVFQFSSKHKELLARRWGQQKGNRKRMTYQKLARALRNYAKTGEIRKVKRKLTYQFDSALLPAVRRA
Outline: as §1

FEV = target: T6, FEV (Homo sapiens, UniProt Q99581 1-238)
T6 sequence: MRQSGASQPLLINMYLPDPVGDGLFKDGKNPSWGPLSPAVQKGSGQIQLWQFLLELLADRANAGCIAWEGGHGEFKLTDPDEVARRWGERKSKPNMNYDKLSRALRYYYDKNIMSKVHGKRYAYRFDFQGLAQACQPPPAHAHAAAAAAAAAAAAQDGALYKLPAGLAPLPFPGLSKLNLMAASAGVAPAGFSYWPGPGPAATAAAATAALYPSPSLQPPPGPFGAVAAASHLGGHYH
Outline: as §1

ETV5 = ETV5 (Homo sapiens, UniProt P41161 1-510)
ETV5, sequence (P41161 whole entry): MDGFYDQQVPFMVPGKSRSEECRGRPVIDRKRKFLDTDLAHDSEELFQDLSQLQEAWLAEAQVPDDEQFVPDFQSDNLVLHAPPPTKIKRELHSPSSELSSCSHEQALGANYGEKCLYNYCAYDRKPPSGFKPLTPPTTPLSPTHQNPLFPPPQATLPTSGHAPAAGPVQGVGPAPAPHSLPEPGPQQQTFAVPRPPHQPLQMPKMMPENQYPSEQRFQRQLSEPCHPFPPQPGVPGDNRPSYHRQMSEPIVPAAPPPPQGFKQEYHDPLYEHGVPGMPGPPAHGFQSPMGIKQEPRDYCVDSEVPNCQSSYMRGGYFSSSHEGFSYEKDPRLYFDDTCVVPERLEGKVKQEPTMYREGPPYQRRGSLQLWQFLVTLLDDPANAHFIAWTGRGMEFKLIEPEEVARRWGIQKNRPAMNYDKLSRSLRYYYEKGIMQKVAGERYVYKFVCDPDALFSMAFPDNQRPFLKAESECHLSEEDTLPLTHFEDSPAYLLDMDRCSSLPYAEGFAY
Outline: as §1

SPIC = target: T7, SPIC (Homo sapiens, UniProt Q8N5J4 1-248)
T7 sequence: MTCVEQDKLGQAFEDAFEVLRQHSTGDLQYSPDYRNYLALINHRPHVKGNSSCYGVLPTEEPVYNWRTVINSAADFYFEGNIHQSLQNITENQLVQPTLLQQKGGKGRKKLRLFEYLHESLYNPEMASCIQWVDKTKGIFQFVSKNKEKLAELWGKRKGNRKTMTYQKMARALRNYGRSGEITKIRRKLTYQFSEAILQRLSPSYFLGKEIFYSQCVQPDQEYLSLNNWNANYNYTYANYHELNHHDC
Outline: as §1

ELF4 = ELF4 (Homo sapiens, UniProt Q99607 1-663)
ELF4, sequence (Q99607 whole entry): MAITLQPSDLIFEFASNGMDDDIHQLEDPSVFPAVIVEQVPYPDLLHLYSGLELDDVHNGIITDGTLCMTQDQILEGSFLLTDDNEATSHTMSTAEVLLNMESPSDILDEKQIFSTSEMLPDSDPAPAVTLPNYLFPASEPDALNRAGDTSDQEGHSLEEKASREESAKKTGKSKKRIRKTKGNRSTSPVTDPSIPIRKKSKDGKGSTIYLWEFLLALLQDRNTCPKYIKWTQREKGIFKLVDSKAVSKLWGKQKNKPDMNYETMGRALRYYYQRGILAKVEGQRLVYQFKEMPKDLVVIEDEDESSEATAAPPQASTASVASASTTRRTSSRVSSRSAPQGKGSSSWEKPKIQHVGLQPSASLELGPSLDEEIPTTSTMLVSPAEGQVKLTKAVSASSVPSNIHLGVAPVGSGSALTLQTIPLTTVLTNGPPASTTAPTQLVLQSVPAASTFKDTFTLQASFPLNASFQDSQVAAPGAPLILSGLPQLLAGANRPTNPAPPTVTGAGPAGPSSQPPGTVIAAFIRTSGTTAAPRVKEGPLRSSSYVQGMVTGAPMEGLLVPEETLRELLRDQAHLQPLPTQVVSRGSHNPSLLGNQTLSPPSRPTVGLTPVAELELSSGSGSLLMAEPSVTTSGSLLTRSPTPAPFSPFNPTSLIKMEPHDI
Outline: as §1

ETV1 = ETV1 (Homo sapiens, UniProt P50549 1-477)
ETV1, sequence (P50549 whole entry): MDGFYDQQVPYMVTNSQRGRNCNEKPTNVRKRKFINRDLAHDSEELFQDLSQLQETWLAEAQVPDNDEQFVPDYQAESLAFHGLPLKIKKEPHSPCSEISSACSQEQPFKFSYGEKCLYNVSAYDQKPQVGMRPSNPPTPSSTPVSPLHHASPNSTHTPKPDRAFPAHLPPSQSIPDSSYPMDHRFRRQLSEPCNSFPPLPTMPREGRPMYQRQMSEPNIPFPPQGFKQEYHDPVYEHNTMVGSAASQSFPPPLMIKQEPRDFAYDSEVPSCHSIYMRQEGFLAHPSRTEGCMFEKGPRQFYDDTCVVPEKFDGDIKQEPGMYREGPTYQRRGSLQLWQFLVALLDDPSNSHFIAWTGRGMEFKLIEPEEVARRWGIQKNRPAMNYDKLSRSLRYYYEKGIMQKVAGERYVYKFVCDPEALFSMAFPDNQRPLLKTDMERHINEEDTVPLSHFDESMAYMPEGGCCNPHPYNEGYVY
Outline: as §1

ERF = target: T8, ERF (Homo sapiens, UniProt P50548 1-548)
T8 sequence: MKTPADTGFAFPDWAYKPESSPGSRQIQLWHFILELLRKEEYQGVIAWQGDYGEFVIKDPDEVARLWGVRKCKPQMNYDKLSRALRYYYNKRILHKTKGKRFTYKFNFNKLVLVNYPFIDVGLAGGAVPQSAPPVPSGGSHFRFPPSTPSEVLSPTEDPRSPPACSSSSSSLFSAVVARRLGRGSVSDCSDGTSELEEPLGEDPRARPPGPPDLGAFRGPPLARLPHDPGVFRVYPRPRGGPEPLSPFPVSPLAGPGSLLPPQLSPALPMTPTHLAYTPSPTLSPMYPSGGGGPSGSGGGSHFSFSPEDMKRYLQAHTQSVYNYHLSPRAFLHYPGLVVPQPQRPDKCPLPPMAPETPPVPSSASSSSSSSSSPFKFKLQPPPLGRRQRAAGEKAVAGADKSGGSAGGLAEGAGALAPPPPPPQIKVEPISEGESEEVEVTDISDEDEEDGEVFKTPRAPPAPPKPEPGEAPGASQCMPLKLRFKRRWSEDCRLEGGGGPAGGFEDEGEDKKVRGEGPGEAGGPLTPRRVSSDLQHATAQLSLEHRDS
Outline: as §1

ETV3L = target: T9, ETV3L (Homo sapiens, UniProt Q6ZN32 1-361)
T9 sequence: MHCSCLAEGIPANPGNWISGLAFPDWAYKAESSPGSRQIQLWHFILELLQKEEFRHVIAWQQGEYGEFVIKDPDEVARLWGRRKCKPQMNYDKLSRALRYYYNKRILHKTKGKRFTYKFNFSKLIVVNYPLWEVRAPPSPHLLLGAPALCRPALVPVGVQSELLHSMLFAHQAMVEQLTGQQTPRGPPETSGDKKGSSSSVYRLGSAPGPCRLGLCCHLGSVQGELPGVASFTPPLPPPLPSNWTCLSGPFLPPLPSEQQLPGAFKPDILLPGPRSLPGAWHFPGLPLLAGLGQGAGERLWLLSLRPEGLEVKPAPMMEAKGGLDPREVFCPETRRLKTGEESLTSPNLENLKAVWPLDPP
Outline: as §1

ETS2 = target: T10, ETS2 (Homo sapiens, UniProt P15036 1-469)
T10 sequence: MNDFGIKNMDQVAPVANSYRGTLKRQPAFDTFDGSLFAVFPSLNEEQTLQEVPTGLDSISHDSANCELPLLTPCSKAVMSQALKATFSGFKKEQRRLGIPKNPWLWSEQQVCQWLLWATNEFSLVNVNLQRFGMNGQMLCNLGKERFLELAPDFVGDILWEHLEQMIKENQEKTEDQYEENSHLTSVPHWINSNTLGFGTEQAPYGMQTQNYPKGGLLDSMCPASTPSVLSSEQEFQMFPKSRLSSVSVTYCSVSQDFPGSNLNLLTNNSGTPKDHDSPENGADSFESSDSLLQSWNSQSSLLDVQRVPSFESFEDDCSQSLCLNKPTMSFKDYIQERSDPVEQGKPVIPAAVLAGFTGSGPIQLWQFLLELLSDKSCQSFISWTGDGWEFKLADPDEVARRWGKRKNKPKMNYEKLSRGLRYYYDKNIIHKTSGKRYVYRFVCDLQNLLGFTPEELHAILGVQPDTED
Outline: as §1

ETV6 = ETV6 (Homo sapiens, UniProt P41212 1-452)
ETV6, sequence (P41212 whole entry): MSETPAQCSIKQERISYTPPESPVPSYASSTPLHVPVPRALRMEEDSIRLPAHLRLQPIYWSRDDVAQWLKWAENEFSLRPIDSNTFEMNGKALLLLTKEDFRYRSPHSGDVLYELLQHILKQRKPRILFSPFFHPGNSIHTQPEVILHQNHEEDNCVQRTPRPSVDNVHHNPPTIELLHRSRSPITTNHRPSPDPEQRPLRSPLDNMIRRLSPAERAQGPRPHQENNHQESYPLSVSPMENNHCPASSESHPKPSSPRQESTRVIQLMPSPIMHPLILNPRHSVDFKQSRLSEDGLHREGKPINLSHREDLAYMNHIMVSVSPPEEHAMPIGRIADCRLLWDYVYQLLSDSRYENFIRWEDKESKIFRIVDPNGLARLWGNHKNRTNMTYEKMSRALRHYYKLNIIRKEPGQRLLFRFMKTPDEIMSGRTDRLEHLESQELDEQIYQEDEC
Outline: as §1

AGTATG
binding signal (FLI1): 1.05 fold enrichment (6-mer frequency, TF over GST control) | binding signal (ELK1): 1.01 fold enrichment (6-mer frequency, TF over GST control) | binding signal (GABPA): 1.03 fold enrichment (6-mer frequency, TF over GST control) | binding signal (ERG): 1 fold enrichment (6-mer frequency, TF over GST control) | binding signal (ELF1): 1.04 fold enrichment (6-mer frequency, TF over GST control) | binding signal (EHF): 1.11 fold enrichment (6-mer frequency, TF over GST control) | binding signal (SPI1): 1.08 fold enrichment (6-mer frequency, TF over GST control) | binding signal (SPIB): 1.11 fold enrichment (6-mer frequency, TF over GST control) | binding signal (FEV): 1.02 fold enrichment (6-mer frequency, TF over GST control) | binding signal (ETV5): 1.02 fold enrichment (6-mer frequency, TF over GST control) | binding signal (SPIC): 1.04 fold enrichment (6-mer frequency, TF over GST control) | binding signal (ELF4): 1.04 fold enrichment (6-mer frequency, TF over GST control) | binding signal (ETV1): 1.02 fold enrichment (6-mer frequency, TF over GST control) | binding signal (ERF): 1.02 fold enrichment (6-mer frequency, TF over GST control) | binding signal (ETV3L): 1.13 fold enrichment (6-mer frequency, TF over GST control) | binding signal (ETS2): 1.09 fold enrichment (6-mer frequency, TF over GST control) | binding signal (ETV6): 1 fold enrichment (6-mer frequency, TF over GST control)
